# About 410 targets per protein were measured; listed, in parts, are those with the strongest signals and a random draw of the rest.
# B1: Annexin-A1 (Mus musculus), P10107 (protein)
# chain: MAMVSEFLKQARFLENQEQEYVQAVKSYKGGPGSAVSPYPSFNVSSDVAALHKAIMVKGVDEATIIDILTKRTNAQRQQIKAAYLQENGKPLDEVLRKALTGHLEEVVLAMLKTPAQFDADELRGAMKGLGTDEDTLIEILTTRSNEQIREINRVYREELKRDLAKDITSDTSGDFRKALLALAKGDRCQDLSVNQDLADTDARALYEAGERRKGTDVNVFTTILTSRSFPHLRRVFQNYGKYSQHDMNKALDLELKGDIEKCLTTIVKCATSTPAFFAEKLYEAMKGAGTRHKALIRIMVSRSEIDMNEIKVFYQKKYGISLCQAILDETKGDYEKILVALCGGN
# Legend:
# Experiment in all cases: glycan array binding signal (z-score within array); higher = stronger binding
# Details in all cases: glycan notation: IUPAC condensed, linker removed
# Fuc(a1-2)Gal(b1-4)Glc6S = target: Fuc(a1-2)Gal(b1-4)Glc6S
# Method in brief: (§1)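 From the Consortium for Functional Glycomics database, 3228 arrays were curated, keeping only those whose protein sequence was available. Binding is given as a within-array Z-score averaged across arrays sharing a protein sequence and across linkers. Negative Z-scores can be read as non-binding.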
# [1] = target: Fuc(a1-2)[Gal(a1-3)]Gal(b1-4)GlcNAc
# Method in brief: as §1
# [2] = target: Fuc(a1-3)[Gal3S(b1-4)]Glc
# Method in brief: as §1
# [3] = target: Gal(b1-3)GalNAc(b1-3)Gal(b1-4)Glc
# Method in brief: as §1
# [4] = target: Gal(b1-3)[Neu5Ac(a2-6)]GalNAc
# Method in brief: as §1
# Gal3S(b1-4)Glc6S = target: Gal3S(b1-4)Glc6S
# Method in brief: as §1
# Gal3S(b1-4)GlcNAc6S = target: Gal3S(b1-4)GlcNAc6S
# Method in brief: as §1
# Gal3S6S(b1-4)GlcNAc6S = target: Gal3S6S(b1-4)GlcNAc6S
# Method in brief: as §1
# Gal4S6S(b1-4)GlcNAc = target: Gal4S6S(b1-4)GlcNAc
# Method in brief: as §1
# Gal6S(b1-4)Glc6S = target: Gal6S(b1-4)Glc6S
# Method in brief: as §1
# GlcA(b1-6)Gal = target: GlcA(b1-6)Gal
# Method in brief: as §1
# [5] = target: GlcNAc(b1-3)Gal(b1-3)GalNAc
# Method in brief: as §1
# [6] = target: GlcNAc(b1-3)[GlcNAc(b1-6)]Gal(b1-4)GlcNAc
# Method in brief: as §1
# [7] = target: GlcNAc(b1-3)[GlcNAc(b1-6)]GlcNAc
# Method in brief: as §1
# [8] = target: GlcNAc(b1-4)Gal(b1-4)GlcNAc
# Method in brief: as §1
# Man(a1-3)[Man(a1-6)]Man = target: Man(a1-3)[Man(a1-6)]Man
# Method in brief: as §1
# [9] = target: Man(a1-3)[Man(a1-6)]Man(a1-6)[Man(a1-3)]Man(b1-4)GlcNAc(b1-4)GlcNAc
# Method in brief: as §1
# [10] = target: Neu5Ac(a2-3)Gal(b1-3)GalNAc
# Method in brief: as §1
# [11] = target: Neu5Ac(a2-3)Gal6S(b1-4)GlcNAc
# Method in brief: as §1
# [12] = target: Neu5Gc(a2-3)Gal(b1-4)[Fuc(a1-4)]GlcNAc
# Method in brief: as §1
binder,measurement,setting,value
B1,glycan array binding signal (z-score),Fuc(a1-2)Gal(b1-4)Glc6S,1.79
same,glycan array binding signal (z-score),[1],-0.684
same,glycan array binding signal (z-score),[2],-0.177
same,glycan array binding signal (z-score),[3],-0.151
same,glycan array binding signal (z-score),[4],-0.343
same,glycan array binding signal (z-score),Gal3S(b1-4)Glc6S,3.21
same,glycan array binding signal (z-score),Gal3S(b1-4)GlcNAc6S,1.83
same,glycan array binding signal (z-score),Gal3S6S(b1-4)GlcNAc6S,7.38
same,glycan array binding signal (z-score),Gal4S6S(b1-4)GlcNAc,1.13
same,glycan array binding signal (z-score),Gal6S(b1-4)Glc6S,3.55
same,glycan array binding signal (z-score),GlcA(b1-6)Gal,0.482
same,glycan array binding signal (z-score),[5],-0.049
same,glycan array binding signal (z-score),[6],-0.758
same,glycan array binding signal (z-score),[7],-0.452
same,glycan array binding signal (z-score),[8],-0.318
same,glycan array binding signal (z-score),Man(a1-3)[Man(a1-6)]Man,-0.165
same,glycan array binding signal (z-score),[9],-0.176
same,glycan array binding signal (z-score),[10],-0.573
same,glycan array binding signal (z-score),[11],-0.076
same,glycan array binding signal (z-score),[12],-0.436
